Laboratory results reported in PubChem BioAssay (Tox21).
Inconclusive results are not listed. Values without a mark were called inactive. Calls of active or inactive are those of the source. Calls come from the whole dose curve; as a rule, active = well fitted cell-killing curve with a large enough effect in the repeat runs; inconclusive = weak or mixed curves; inactive = no such curve, though single readings can be large or run the other way.

Assay: qHTS assay to identify small molecule antagonists of the peroxisome proliferator-activated receptor delta (PPARd) signaling pathway - cell viability counter screen (AID 743213); note: nearly all actives have a fitted effect of over 50% in size
Conditions: PPARd-bla HEK293H viability, CellTiter-Glo luminescence, 17 h; series mostly up to 62 µM; viability change, negative = cytotoxic: at the top concentration
Outline: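 Viability counter-screen, qHTS format: PPARd-bla HEK293H, L165041 300 nM final, 17 h compound exposure at 37 C, CellTiter-Glo luminescence after 30 min RT.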
% is set by controls: 0 for no effect and ±100 for the full control effect; potency is the fitted concentration of half-maximal effect.

Compound	viability change, negative = cytotoxic	Potency
C=COC(C)=O	15.6% [at 80.4 µM]	–
CCO[C@H]1O[C@@H]2OC3(C)CC[C@H]4[C@H](C)CC[C@@H]([C@H]1C)[C@@]24OO3	-9.35%	–
CCOC(=O)C(Cl)C(C)=O (centres undefined)	-5.88% [at 80.4 µM]	–
C/C=C/C=O	0.24%	–
CC1(C)[C@H](C=C(Cl)Cl)[C@@H]1C(=O)O[C@@H](C#N)c1cccc(Oc2ccccc2)c1	5.04%	–
CCOP(=O)(OCC)SCCSCC	18.5%	–
COc1cc(Cl)c(OC)cc1Cl	2.41%	–
O=[Se]=O	3.54%	–
C=CCN1CC[C@]23c4c5ccc(O)c4O[C@H]2C(=O)CC[C@@]3(O)[C@H]1C5	8.55%	–
O=C(N[C@H](c1ccccc1)[C@@H]1CN2CCC1CC2)c1c(Cl)ccc(C(F)(F)F)c1Cl	-35.8% [at 80.4 µM]	–
O=C(NCc1cccnc1)Nc1ccc([N+](=O)[O-])cc1	18.6%	–
CN1C[C@H](CNC(=O)OCc2ccccc2)C[C@@H]2c3cccc4c3c(cn4C)C[C@H]21	–	13.3 µM (active)
O=C1CN=C(c2ccccc2)c2cc(Cl)ccc2N1CC1CC1	4.59%	–
C=CC[C@]1(O)CC[C@H]2[C@@H]3CCC4=CC(=O)CCC4=C3C=C[C@@]21C	14.9%	–
CCn1cc[n+](C)c1	–	inactive
ClCC(Br)CBr (centres undefined)	-3.68%	–
COC(C)(C)CCC[C@H](C)C/C=C/C(C)=C/C(=O)OC(C)C	-24.2%	–
CC(=O)C(C)(C)C	0.02% [at 80.4 µM]	–
CO/N=C(/C(=O)OC)c1ccccc1COc1ccccc1C	-0.492%	–
